In ChEMBL document CHEMBL2218924, “A broad activity screen in support of a chemogenomic map for kinase signalling research and drug discovery” (Biochem J, 2013) one finds residual activity data, which are given here for eight compounds.

For test [1], the target named is Dual specificity protein kinase CLK3 (Homo sapiens) (UniProt P49761). Particulars: at 1 µM.
Test [2] shares this target. The note with it: at 10 µM.
The target of test [3] is Tyrosine-protein kinase CSK (Homo sapiens) (UniProt P41240). Particulars: at 10 µM.
Test [4] has as its target Calcium/calmodulin-dependent protein kinase type II subunit beta (Homo sapiens) (UniProt Q13554). Particulars: at 1 µM.
Test [5] has the same target. The note with it: at 10 µM.
Test [6] addresses Calcium/calmodulin-dependent protein kinase type II subunit gamma (Homo sapiens) (UniProt Q13555). The note with it: at 10 µM.
For test [7], the target named is Calcium/calmodulin-dependent protein kinase type II subunit delta (Homo sapiens) (UniProt Q13557). Particulars: at 10 µM.
Test [8] addresses T1, Calcium/calmodulin-dependent protein kinase type IV (Homo sapiens) (UniProt Q16566).
T1 sequence (whole entry): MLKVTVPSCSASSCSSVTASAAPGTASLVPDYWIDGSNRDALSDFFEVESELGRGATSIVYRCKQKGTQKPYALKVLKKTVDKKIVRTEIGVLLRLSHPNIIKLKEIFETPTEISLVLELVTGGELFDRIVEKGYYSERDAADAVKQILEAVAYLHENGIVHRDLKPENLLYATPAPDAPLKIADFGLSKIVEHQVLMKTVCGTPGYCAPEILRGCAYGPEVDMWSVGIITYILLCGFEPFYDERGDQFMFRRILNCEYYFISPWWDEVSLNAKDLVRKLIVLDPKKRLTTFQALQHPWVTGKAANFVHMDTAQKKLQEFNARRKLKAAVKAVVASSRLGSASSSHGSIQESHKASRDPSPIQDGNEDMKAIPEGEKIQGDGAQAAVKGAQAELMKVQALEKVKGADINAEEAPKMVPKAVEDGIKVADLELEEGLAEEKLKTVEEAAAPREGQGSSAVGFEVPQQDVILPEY
Particulars: at 10 µM.

The target of test [9] is T2, Casein kinase II (Homo sapiens) (UniProt P67870+P68400+P19784). Particulars: at 1 µM.
Test [10] concerns the target T2, Casein kinase II (Homo sapiens). The note with it: at 10 µM.
In test [11] the target is Casein kinase II subunit alpha' (Homo sapiens) (UniProt P19784). The note with it: at 1 µM.
For test [12], the target named is Dual specificity protein kinase CLK2 (Homo sapiens) (UniProt P49760). The note with it: at 1 µM.
Test [13] shares this target. The note with it: at 10 µM.
For test [14], the target named is Tyrosine-protein kinase CSK (Homo sapiens) (UniProt P41240). The note with it: at 1 µM.
Test [15] addresses Calcium/calmodulin-dependent protein kinase type 1 (Homo sapiens) (UniProt Q14012). Particulars: at 1 µM.
Test [16] deals with Calcium/calmodulin-dependent protein kinase type II subunit gamma (Homo sapiens) (UniProt Q13555). The note with it: at 1 µM.
Test [17] has as its target Calcium/calmodulin-dependent protein kinase type II subunit delta (Homo sapiens) (UniProt Q13557). Particulars: at 1 µM.
Test [18] deals with T1, Calcium/calmodulin-dependent protein kinase type IV (Homo sapiens). The note with it: at 1 µM.
For test [19], the target named is Casein kinase II subunit alpha' (Homo sapiens) (UniProt P19784). The note with it: at 10 µM.
Test [20] concerns the target Calcium/calmodulin-dependent protein kinase type 1 (Homo sapiens) (UniProt Q14012). Particulars: at 10 µM.

Chain of Calcium/calmodulin-dependent protein kinase type 1 (Homo sapiens) (Q14012 whole entry, looked up): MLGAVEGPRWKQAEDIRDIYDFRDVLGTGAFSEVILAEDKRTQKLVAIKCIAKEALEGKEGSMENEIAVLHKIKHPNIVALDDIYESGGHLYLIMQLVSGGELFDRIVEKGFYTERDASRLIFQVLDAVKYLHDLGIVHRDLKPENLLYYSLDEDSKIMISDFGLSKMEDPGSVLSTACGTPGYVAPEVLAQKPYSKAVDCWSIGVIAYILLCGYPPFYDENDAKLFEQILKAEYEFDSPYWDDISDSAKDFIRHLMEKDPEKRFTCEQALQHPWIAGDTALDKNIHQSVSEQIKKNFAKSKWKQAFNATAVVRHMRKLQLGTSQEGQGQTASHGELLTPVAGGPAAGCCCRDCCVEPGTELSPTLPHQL
Chain of Calcium/calmodulin-dependent protein kinase type II subunit gamma (Homo sapiens) (Q13555 whole entry): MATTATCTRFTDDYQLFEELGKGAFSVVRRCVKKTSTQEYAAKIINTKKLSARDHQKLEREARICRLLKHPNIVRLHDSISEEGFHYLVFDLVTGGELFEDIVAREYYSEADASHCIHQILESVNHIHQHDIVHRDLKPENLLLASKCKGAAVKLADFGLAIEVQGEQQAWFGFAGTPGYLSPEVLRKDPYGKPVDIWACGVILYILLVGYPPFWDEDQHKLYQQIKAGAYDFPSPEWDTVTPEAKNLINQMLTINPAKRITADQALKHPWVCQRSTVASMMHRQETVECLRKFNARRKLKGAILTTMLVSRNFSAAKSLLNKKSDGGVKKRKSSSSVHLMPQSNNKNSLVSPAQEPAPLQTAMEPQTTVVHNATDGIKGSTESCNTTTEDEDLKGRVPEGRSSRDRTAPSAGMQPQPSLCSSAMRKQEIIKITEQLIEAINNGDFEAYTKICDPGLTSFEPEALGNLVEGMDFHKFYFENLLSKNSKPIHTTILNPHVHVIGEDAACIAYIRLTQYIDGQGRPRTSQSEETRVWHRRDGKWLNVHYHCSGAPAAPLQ
Chain of Calcium/calmodulin-dependent protein kinase type II subunit beta (Homo sapiens) (Q13554 whole entry): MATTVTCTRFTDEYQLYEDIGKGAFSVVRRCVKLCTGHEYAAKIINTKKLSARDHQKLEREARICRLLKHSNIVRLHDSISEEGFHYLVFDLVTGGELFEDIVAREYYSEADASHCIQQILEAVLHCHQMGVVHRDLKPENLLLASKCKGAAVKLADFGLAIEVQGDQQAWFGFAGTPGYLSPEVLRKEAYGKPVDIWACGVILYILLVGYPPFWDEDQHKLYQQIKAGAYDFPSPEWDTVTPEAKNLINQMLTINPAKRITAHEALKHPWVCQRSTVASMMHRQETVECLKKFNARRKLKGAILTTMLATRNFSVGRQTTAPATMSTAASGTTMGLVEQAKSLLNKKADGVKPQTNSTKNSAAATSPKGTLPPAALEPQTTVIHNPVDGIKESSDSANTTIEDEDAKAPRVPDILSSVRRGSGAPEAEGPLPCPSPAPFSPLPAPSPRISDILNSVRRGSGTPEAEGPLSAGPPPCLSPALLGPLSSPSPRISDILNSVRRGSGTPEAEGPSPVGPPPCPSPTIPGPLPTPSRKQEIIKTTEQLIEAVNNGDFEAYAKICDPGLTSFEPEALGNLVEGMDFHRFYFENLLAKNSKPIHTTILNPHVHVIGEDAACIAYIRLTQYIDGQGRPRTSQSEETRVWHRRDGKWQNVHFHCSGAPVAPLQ
Chain of Calcium/calmodulin-dependent protein kinase type II subunit delta (Homo sapiens) (Q13557 whole entry): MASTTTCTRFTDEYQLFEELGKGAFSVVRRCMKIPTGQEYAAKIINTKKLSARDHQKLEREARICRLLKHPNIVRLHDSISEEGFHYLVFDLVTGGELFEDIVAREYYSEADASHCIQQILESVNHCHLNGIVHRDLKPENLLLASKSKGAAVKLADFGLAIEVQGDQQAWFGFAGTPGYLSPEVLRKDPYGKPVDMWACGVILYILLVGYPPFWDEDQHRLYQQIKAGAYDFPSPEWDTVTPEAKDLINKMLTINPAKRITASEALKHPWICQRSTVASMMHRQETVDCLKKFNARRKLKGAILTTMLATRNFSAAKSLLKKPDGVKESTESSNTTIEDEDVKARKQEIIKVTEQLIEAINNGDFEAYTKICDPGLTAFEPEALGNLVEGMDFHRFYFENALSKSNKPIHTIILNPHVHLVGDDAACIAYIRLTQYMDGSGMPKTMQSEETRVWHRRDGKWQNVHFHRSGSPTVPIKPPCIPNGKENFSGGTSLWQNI
Chain of Dual specificity protein kinase CLK2 (Homo sapiens) (P49760 whole entry, looked up): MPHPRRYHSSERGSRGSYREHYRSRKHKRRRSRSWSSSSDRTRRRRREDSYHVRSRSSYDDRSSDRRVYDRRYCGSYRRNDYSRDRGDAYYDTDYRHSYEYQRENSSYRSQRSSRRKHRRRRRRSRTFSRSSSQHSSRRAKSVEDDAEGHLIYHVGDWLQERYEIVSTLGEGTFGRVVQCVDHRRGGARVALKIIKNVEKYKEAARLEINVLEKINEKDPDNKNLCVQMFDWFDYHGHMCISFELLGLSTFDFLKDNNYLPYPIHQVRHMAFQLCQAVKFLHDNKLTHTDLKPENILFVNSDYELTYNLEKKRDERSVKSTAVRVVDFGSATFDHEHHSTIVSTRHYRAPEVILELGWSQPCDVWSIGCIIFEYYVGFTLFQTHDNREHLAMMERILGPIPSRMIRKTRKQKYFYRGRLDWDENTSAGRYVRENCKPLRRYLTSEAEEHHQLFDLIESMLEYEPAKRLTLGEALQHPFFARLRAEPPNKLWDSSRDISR
Chain of Casein kinase II subunit alpha' (Homo sapiens) (P19784 whole entry, looked up): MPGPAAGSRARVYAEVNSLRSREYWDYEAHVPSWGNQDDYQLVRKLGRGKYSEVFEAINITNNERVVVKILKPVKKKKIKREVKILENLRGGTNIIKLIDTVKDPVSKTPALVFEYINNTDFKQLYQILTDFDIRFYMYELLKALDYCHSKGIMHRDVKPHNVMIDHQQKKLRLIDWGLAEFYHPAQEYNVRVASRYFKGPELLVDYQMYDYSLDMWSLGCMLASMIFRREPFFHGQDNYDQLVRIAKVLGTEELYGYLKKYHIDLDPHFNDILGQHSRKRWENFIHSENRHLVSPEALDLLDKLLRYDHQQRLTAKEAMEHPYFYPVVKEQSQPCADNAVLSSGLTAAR
T2 sequence (P19784 whole entry, looked up): as above
T2 sequence (P67870 whole entry, looked up): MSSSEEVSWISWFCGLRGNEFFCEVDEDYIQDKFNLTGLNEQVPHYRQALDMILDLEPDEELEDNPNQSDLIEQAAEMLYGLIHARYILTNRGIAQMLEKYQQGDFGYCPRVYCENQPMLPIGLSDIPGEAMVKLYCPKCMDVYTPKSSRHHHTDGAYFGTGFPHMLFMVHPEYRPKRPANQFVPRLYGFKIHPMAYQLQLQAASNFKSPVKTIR
T2 sequence (P68400 whole entry, looked up): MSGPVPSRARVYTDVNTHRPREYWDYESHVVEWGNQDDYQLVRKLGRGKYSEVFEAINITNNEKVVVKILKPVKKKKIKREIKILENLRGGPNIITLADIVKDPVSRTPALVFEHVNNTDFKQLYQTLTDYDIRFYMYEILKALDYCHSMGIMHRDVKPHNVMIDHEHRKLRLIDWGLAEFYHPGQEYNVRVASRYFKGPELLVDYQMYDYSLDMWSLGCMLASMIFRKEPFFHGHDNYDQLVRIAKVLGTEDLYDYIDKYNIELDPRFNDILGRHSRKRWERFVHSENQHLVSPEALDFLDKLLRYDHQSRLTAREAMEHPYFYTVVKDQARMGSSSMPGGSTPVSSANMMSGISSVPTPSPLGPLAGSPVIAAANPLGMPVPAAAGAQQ
Chain of Tyrosine-protein kinase CSK (Homo sapiens) (P41240 2-450 limits assumed): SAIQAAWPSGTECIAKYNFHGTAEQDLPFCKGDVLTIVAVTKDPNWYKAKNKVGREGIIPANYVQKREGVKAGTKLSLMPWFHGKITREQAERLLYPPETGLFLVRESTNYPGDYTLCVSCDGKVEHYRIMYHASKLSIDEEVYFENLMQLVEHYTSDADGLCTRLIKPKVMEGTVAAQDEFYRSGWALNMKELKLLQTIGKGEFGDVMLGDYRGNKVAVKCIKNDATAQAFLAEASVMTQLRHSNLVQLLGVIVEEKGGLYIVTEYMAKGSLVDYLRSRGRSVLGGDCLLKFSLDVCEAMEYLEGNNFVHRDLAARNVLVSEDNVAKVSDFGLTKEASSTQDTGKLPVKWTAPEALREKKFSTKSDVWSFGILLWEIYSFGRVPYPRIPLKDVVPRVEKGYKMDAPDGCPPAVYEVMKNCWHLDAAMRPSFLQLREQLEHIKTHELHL
Chain of Dual specificity protein kinase CLK3 (Homo sapiens) (P49761 whole entry, looked up): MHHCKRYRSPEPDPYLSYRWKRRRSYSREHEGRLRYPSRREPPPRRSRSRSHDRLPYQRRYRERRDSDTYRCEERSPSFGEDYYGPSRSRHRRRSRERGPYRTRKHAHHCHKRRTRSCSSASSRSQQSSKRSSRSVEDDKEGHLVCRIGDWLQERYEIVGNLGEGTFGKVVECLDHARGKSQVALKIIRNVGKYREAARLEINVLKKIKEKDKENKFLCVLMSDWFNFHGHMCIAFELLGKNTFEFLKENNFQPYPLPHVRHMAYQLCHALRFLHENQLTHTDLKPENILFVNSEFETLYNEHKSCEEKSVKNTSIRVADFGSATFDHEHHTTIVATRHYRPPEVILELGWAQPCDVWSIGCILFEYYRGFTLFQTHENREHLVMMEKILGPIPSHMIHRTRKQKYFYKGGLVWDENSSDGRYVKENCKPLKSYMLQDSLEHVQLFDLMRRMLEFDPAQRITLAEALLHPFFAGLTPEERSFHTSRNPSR

On to `COc1cc2ncc(-c3ccccc3)nc2cc1OC`, for which the residual activity turned out to be 92% in [1]; 81% in test [2]; 94% in [3]; 100% in test [4]; 82% in test [5]; 78% in test [6]. The residual activity in [7] worked out at 80%; in test [8] it was 60%.
On to `O=C1Nc2ccc(Br)cc2/C1=C\c1cc2c([nH]1)CCCC2`, for which the residual activity in test [9] was 77%; in test [10], 117%; in test [11], 120%; in [12], 106%; in [13] it was 101%; in [2], 53%. For the same compound, the residual activity in [14] was 118%; in test [3] it was 102%; in test [15], 105%; in [4] it was 72%; in [5] it was 69%; in test [16], 20%. The residual activity in test [6] is 16%; in [17], 18%; in [7], 20%; in test [18], 135%.
For the compound `O=C1NC(=O)c2cc(Nc3ccc(F)cc3)c(Nc3ccc(F)cc3)cc21`, the residual activity in test [9] came to 90%; in [10] it was 110%; in test [11], 125%; in test [19] it was 96%; in test [12] it was 100%; in test [13] it was 40%. Moreover, the residual activity in [1] was found to be 79%; in [2] it was 129%; in test [14], 98%; in test [3] it was 93%; in [15], 109%; in test [20] it was 71%. The residual activity amounted to 85% in test [4]; 50% in test [5]; 111% in [16]; 102% in test [6]; 110% in [17]; 88% in test [7]. Moreover, the figures for the residual activity in test [18] and in [8] were 119% and 66%, respectively.
For the compound `CO[C@H]1C[C@@H]2CC[C@@H](C)[C@@](O)(O2)C(=O)C(=O)N2CCCC[C@H]2C(=O)O[C@H]([C@H](C)C[C@@H]2CC[C@@H](O)[C@H](OC)C2)CC(=O)[C@H](C)/C=C(\C)[C@@H](O)[C@@H](OC)C(=O)[C@H](C)C[C@H](C)/C=C/C=C/C=C/1C`, the residual activity is 99% in [9]; 98% in test [10]; 105% in test [19]; 118% in [12]; 137% in test [13]; 80% in test [1]. Moreover, the residual activity in [2] was 95%; in [14] it was 112%; in test [3] it was 95%; in test [15], 108%; in [20], 84%; in test [4] it was 92%. In addition, the residual activity in test [5] was 79%; in test [16], 103%; in [6], 96%; in [17], 109%; in test [7], 99%; in [18], 131%. The residual activity in [8] was 119%.
Turning to `CC#CC(=O)Nc1cc2c(Nc3ccc(F)c(Cl)c3)ncnc2cn1`, the residual activity in test [9] was found to be 78%; in test [10], 114%; in test [11] it was 120%; in test [19] it was 86%; in test [12] it was 103%; in test [13], 88%. In addition, the residual activity in test [1] came out at 83%; in test [2], 125%; in test [14], 103%; in [3], 99%; in test [15], 98%; in test [20] it was 80%. Further, the residual activity in test [4] was found to be 91%; in test [5], 84%; in [16], 108%; in test [6] it was 93%; in test [17] it was 107%; in [7], 97%. Further, the residual activity in test [18] stood at 121%; in test [8], 87%.
On to `Cc1cccc(-c2[nH]c(C(C)(C)C)nc2-c2ccc3c(c2)OCO3)n1`, for which the residual activity in test [10] was 132%; in test [1], 90%; in test [2], 145%; in [4] it was 93%; in test [5] it was 88%; in test [6], 99%. The residual activity in test [17] is 105%; in [7], 99%; in test [18], 129%; in test [8], 88%.
`CO[C@@H]1[C@H](N(C)C(=O)c2ccccc2)C[C@H]2O[C@]1(C)n1c3ccccc3c3c4c(c5c6ccccc6n2c5c31)C(=O)NC4`: the residual activity was 73% in test [9]; 97% in test [10]; 117% in test [11]; 102% in test [19]; 17% in [12]; 9% in test [13]. The residual activity in test [2] worked out at 4%; in test [14], 82%; in test [3], 78%; in test [15], 84%; in [20] it was 29%; in test [4], 18%. Further, the residual activity was 4% in test [5]; 10% in [16]; -1% in test [6]; 5% in test [17]; 1% in test [7]; 98% in [18]. Moreover, the residual activity in test [8] turned out to be 50%.
As to `CC(=O)c1ccc(N2CCOCC2)cc1O`, the residual activity in test [9] stood at 81%; in test [10], 108%; in [19] it was 93%; in [13] it was 101%; in test [2], 91%; in test [15], 108%. The residual activity is 83% in test [20]; 89% in test [4]; 92% in [5]; 103% in [16]; 96% in test [6]; 102% in test [17]. In addition, the residual activity in [7] was 86%; in [18] it was 97%; in test [8], 98%.
